In PubChem BioAssay (NCI):
Compounds without any hit were thinned out: in the full panel of roughly 83,000, 20% have a hit.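 Compound tested at a single concentration for 48 hours in 96-well plates; a percent growth value below 10 was scored as active.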 Unmarked numbers belong to inactive results. The source made the active and inactive calls.

tested on: SR leukemia; test: NCI-60 one-dose screen, 48 h (100 = growth as untreated, 0 = no growth, -100 = all killed); conditions: 10 µM unless noted
Method: Growth inhibition of the SR human tumor cell line is measured as a screen for anti-cancer activity. Cells are grown in 96 well plates and exposed to the test compound for 48 hours. Compounds are tested at a single concentration, which is 10^-5 M for most compounds. The reported endpoint is percent growth (GI% or GIPRCNT), where numbers from 0 - 100% represent growth inhibition, and numbers from -100% - 0 represent cell death. For example, a value of 40 represents 60% growth inhibition. A value of 0 means no net growth occurred over the course of the experiment. A value of -40 indicates 40% of cells at the beginning of the experiment died by the end of the experiment. A value of -100 means all cells are dead at the end of the experiment.
NCI-60 Human Tumor Cell Lines Screen was performed using the standard one-dose NCI protocol, which is described in more detail at https://dtp.cancer.gov/discovery_development/nci-60/default.htm.
Compounds with GIPRCNT values below 10 were considered active. Activity score was based on GIPRCNT using the following formula: […]
Score is 0 for GIPRCNT values of 100 or above, 50 for GIPRCNT values of 0, and 100 for GIPRCNT values of -100.

Structure (SMILES) | growth
N#CCCNc1ccccc1 | 77.1%
CC[C@H](C)[C@H](NC(=O)C12C3C4C1C1C2C3C41NC)C(=O)N(C)[C@H](C[C@@H](OC(C)=O)c1nc(C(=O)N[C@@H](Cc2ccccc2)C[C@H](C)C(=O)OC)cs1)C(C)C (stereo not given in full) | 20%
CC[C@H](C)[C@H](NC(=O)[C@H]1CCCCN1C)C(=O)N(C)[C@H](C[C@@H](OC(C)=O)c1nc(C(=O)NC23CC(C(=O)OC)(C2)C3)cs1)C(C)C | 0.833% (active)
COc1ccc(/C=C\c2cc(OC)c(OC)c(OC)c2)c(NS(=O)(=O)c2ccc(C)cc2)c1O | 17.2%
CC(C)(N)Cc1ccccc1 | 100%
COC(=O)[C@@H](C)C[C@H](Cc1ccccc1)NC(=O)c1csc([C@@H](C[C@H](C(C)C)N(C)C(=O)[C@@H](NC(=O)[C@H]2CCCCN2C)C(C(F)(F)F)C(F)(F)F)OC(C)=O)n1 | 5.49% (active)
O=C1NC(=O)C(=Cc2cn(C(=O)c3ccccc3)c3ccccc23)C(=O)N1 | 90.5%
COP(=S)(N1CC1)N1CC1 | 89.9%
CCC(O)(CN)c1ccccc1 (stereo not given) | 100%
CC(C)CCC(=O)O[C@H]1CC[C@H]2[C@@H]3CCC4=CC(=O)CC[C@]4(C)[C@H]3CC[C@]12C | 90.7%
O=C(CC1(O)C(=O)Nc2ccc(Cl)cc21)c1ccc(C(=O)NCC2CCC3(CC2)OOC2(CCCCC2)OO3)cc1 (stereo not given) | -48.2% (active)
O=C1NC(=O)C(=Cc2ccc(OCCCCC3CCCCC3)c(Cl)c2)C(=O)N1 | 106%
COc1ccc(/C=C\c2cc(OC)c(OC)c(OC)c2)c(NS(=O)(=O)c2ccc(F)cc2)c1O | 19%
CC[C@H](C)[C@H](NC(=O)c1ccccn1)C(=O)N(C)[C@H](C[C@@H](OC(C)=O)c1nc(C(=O)N[C@@H](Cc2ccccc2)C[C@H](C)C(=O)OC)cs1)C(C)C | 4.97% (active)
CC(C)=CCc1c(O)c(C(=O)CC(C)C)c(O)c2c(-c3ccccc3)cc(=O)oc12 | 41.5%
O=C(O)C1C(C(=O)O)C2(Cl)C(Cl)=C(Cl)C1(Cl)C2(Cl)Cl.[Hg] (stereo not given) | 60.6%
O=C([O][Hg][CH2]C1OCCOC1[CH2][Hg][O]C(=O)c1ccccc1)c1ccccc1 (stereo not given) | 2.54% (active)
COc1ccc2c(c1)c(-c1nc(-c3cn(C)c4ncccc34)cs1)cn2CCN1CCOCC1 | 39.1%
O=C(N/N=C/c1ccc(N(CCCl)CCCl)cc1)c1cccc2ccccc12 | 24.2%
COC(=O)C12CC(NC(=O)c3csc([C@@H](C[C@H](C(C)C)N(C)C(=O)[C@@H](NC(=O)[C@H]4CCCCN4C)C(C)C)OC(C)=O)n3)(C1)C2 | 15.2%

Structure (SMILES) | growth
O=C(CCCCCNC1=CC(=O)c2ccccc2C1=O)NCCC[Te]c1ccccc1 | 38.3%
CCc1ccccc1[C@@H]1C[C@]2(C)CCO[C@@H]2OO1 | 102%
C[C@]12CCc3nc(Nc4ccccc4F)sc3C1=CC[C@@H]1[C@@H]2CC[C@]2(C)C(=O)CC[C@@H]12 | 11.4%
O=P(Oc1ccc(Cl)cc1)(N1CC1)N1CC1 | 77.8%
O=C(Nc1ccc([N+](=O)[O-])cc1)C(Cl)(Cl)Cl | 94.1%
CC(=O)OC1CCC2C3CCC4=C/C(=N/OC(=O)c5ccc(N(CCCl)CCCl)cc5)CCC4(C)C3CC(C)C12 (stereo not given) | -7.87% (active)
COc1cc(C=Nc2cccc(Br)c2)ccc1N(CCCl)CCCl | 44.1%
CCOC(=O)[C@@H](C)C[C@H](Cc1ccccc1)NC(=O)c1csc([C@@H](C[C@H](C(C)C)N(C)C(=O)[C@@H](NC(=O)[C@H]2CCCCN2C)C(C)(C)CC)OC(C)=O)n1 | -4.98% (active)
CC[C@H](C)[C@H](NC(=O)[C@H]1CCCCN1C)C(=O)N(C)[C@H](C[C@@H](O)c1nc(C(=O)N[C@@H](Cc2ccccc2)C[C@H](C)C(=O)O)cs1)C(C)C | 29.2%
CN(C)C(=O)Oc1ccc(Br)cc1 | 100%
CCN(CCO)C(Cc1ccccc1)c1ccccc1 (stereo not given) | 116%
COC(=O)[C@H](Cc1ccccc1)NC(=O)c1csc([C@@H](C[C@H](C(C)C)N(C)C(=O)[C@@H](NC(=O)[C@H]2CCCN2C)C2CC2)OC(C)=O)n1 | 6.34% (active)
C=CC1=C[C@@H]2[C@@H]3O[C@]4(CC[C@H](O4)[C@@H](C)C[C@@H](O)C3=O)C[C@H](O)C3=NCC[C@@]32CC1 | 2.4% (active)
C#C[C@]1(OC(=O)CCCCCC)CC[C@H]2[C@@H]3CCC4=CC(=O)CC[C@@H]4[C@H]3CC[C@@]21C | 17.5%
COC(=O)[C@@H](C)C[C@H](Cc1ccc(F)cc1)NC(=O)c1csc([C@@H](C[C@H](C(C)C)N(C)C(=O)[C@@H](NC(=O)[C@H]2CCCCN2C)C2CC2)OC(C)=O)n1 | 17.5%
COC(=O)[C@@H](NC(=O)c1cn(CCC2CCCCC2)c2ccccc12)C(C)(C)C | 61.3%
O=C(Nc1ccc([As]=[As]c2ccc(NC(=O)c3ccccc3)cc2)cc1)c1ccccc1 (stereo not given) | 0.482% (active)
C/C=C(\C)C(=O)O[C@@H]1C(O)[C@H]2OC(COC(=O)CCC(=O)CCCCCC[C@H](CCCCC)O[C@@H]3OC(C)[C@H](OC(C)=O)C(O)[C@H]3O2)[C@H]1OC(=O)/C=C/c1ccccc1 (stereo not given in full) | -7.08% (active)
CC(C)=CCC/C(C)=C/C=N\N=C(/N)N[N+](=O)[O-] | 83.6%
COC(=O)[C@@H](C)C[C@H](Cc1ccccc1)NC(=O)c1csc([C@@H](C[C@H](C(C)C)N(C)C(=O)[C@H](C)NC(=O)[C@H]2CCCCN2C)OC(C)=O)n1 | 15.8%
